In PubChem BioAssay (Tox21):
Inconclusive results are not listed. Calls of active or inactive are those of the source. Unless noted, calls follow the shape of the dose curve; as a rule, active = well fitted curve in the direction sought with a large enough effect in the repeat runs; inconclusive = weak or mixed curves; inactive = no such curve, though single readings can be large; an effect the other way counts as inactive or inconclusive.

Assays:
[1] = qHTS assay to identify small molecule agonists of the estrogen receptor alpha (ER-alpha) signaling pathway in the presence of an antagonist - cell viability counter screen (AID 1259386);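 also: series mostly up to about 92 µM; cells exposed to compounds for 22 h at 37 °C before the viability read; nearly all actives have a fitted effect of over 30% in size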
Method in brief: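 Cell viability in VM7Luc4E2 cells (endogenous full-length ER-alpha) measured by CellTiter-Fluor fluorescence in the same wells as the luciferase screen. Cells pre-cultured 5 days in charcoal-stripped serum, then treated 22 h with compounds at 15 concentrations plus 10.0nM ICI-182,780.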

[2] = target: Progesterone receptor (Homo sapiens) (UniProt P06401); test: qHTS assay to identify small molecule agonists of the progesterone receptor (PR) signaling pathway (AID 1346784; calls by dose curve; also: nearly all actives have a fitted effect of over 30% in size)
Chain of Progesterone receptor (Homo sapiens) (P06401 whole entry, looked up): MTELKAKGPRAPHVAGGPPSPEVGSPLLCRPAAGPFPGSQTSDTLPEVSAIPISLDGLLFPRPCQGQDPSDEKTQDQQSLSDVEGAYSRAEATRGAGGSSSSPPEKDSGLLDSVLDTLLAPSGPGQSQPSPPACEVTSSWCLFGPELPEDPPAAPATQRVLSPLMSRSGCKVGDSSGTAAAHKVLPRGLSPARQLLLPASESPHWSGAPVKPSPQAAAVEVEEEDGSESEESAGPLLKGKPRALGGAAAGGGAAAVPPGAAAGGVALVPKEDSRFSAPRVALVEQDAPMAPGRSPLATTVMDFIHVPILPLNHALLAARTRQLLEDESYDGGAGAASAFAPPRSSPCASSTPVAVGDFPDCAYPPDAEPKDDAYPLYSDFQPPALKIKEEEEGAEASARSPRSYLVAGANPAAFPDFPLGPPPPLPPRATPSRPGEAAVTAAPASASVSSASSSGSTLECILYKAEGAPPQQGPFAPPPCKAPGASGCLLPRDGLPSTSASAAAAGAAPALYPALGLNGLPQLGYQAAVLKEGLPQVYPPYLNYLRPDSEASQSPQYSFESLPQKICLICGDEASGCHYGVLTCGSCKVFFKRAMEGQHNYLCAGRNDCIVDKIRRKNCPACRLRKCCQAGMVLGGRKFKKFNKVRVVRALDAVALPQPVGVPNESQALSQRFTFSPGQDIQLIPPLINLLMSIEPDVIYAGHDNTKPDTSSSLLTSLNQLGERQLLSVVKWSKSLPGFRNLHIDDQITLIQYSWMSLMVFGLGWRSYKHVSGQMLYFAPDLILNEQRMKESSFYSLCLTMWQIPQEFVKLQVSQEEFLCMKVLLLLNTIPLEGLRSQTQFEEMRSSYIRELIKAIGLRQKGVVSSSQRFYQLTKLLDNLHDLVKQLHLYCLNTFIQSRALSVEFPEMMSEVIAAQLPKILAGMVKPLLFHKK
Method in brief: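 The screen uses PR-UAS-bla HEK 293T cells in charcoal-stripped serum (2%). Compounds are applied for 16 hr at 37C after a 6 hr pre-incubation, and reporter activity is detected with a FRET beta-lactamase substrate after 2 hr at room temperature.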

[3] = target: Progesterone receptor (Homo sapiens) (UniProt P06401); test: qHTS assay to identify small molecule antagonists of the progesterone receptor (PR) signaling pathway (AID 1346795; active = well fitted inhibition curve with a large enough effect in the signal ratio in the repeat runs, not every such curve was filed as active; the % refers to the signal ratio)
Method in brief: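 After 6 hr plating at 37C in 2% stripped-serum medium, PR-UAS-bla HEK293T cells got compounds, then 1 nM R5020. Sixteen hours later, LiveBLAzer substrate was applied for 2 hr at room temperature and fluorescence was recorded.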

[4] = qHTS assay to identify small molecule antagonists of the progesterone receptor (PR) signaling pathway - cell viability counter screen (AID 1346798); also: series mostly up to about 92 µM; nearly all actives have a fitted effect of over 50% in size
Method in brief: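 Viability was determined by ATP-based luminescence (CellTiter-Glo) in PR-UAS-bla HEK293T cells cultured in 2% charcoal-stripped serum and incubated 16 hr with compounds under R5020 stimulation.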

[5] = qHTS assay to identify small molecule agonists of the progesterone receptor (PR) signaling pathway - cell viability counter screen (AID 1346799; calls by dose curve; also: nearly all actives have a fitted effect of over 45% in size)
Method in brief: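 Viability was scored by ATP luminescence (CellTiter-Glo, 30 min, room temperature) in the same wells used for the reporter readout, after 16 hr compound exposure of PR-UAS-bla HEK293T cells.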

[6] = qHTS assay to identify small molecule antagonists of the TGF-beta/Smad signaling pathway - cell viability counter screen (AID 1346824); also: nearly all actives have a fitted effect of over 50% in size
Method in brief: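 SBE-bla HEK 293T cells, incubated overnight, then compound plus 0.25 ng/mL TGF-beta1 (stock added) for 5 hr at 37 C. Viability was read in the same wells by CellTiter-Glo luminescence after 30 min at room temperature.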

[7] = qHTS assay to identify small molecule agonists of the TGF-beta/Smad signaling pathway - cell viability counter screen (AID 1346829); also: top concentration of the series differs between compounds; nearly all actives have a fitted effect of over 45% in size
Method in brief: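 Tox21 qHTS format: SBE-bla HEK 293T cells treated with DMSO-dissolved compounds for 5 hr; CellTiter-Glo luminescence after 30 min at room temperature.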

[8] = qHTS assay to identify small molecule agonists of the TGF-beta/Smad signaling pathway (AID 1346859; active = well fitted activation curve with a large enough effect in the signal ratio in the repeat runs, not every such curve was filed as active; the % refers to the signal ratio; also: series mostly up to about 77 µM)
Method in brief: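 Dual-wavelength fluorescence (460/530 nm emission) quantified beta-lactamase expression under the Smad binding element in HEK 293T cells following 5 hr compound treatment at 37 C.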

[9] = target: Thyrotropin-releasing hormone receptor (Homo sapiens) (UniProt P34981); test: qHTS assay to identify small molecule antagonists of the thyrotropin-releasing hormone receptor (TRHR) signaling pathway (AID 1346877; active = well fitted inhibition curve with a large enough effect in the repeat runs, not every such curve was filed as active; also: series mostly up to about 51 µM)
Chain of Thyrotropin-releasing hormone receptor (Homo sapiens) (P34981 whole entry, looked up): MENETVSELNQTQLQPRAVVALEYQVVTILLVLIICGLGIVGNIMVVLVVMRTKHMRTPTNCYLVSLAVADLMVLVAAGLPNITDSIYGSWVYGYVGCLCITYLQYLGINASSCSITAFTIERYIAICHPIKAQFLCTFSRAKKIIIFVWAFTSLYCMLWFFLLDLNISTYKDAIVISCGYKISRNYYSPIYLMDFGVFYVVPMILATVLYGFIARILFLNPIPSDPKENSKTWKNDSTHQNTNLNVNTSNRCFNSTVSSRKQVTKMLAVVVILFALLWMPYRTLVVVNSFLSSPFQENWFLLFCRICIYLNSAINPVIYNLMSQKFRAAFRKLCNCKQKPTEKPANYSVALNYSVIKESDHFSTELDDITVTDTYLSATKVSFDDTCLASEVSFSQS
Method in brief: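 TRHR-expressing HEK293 cells loaded with calcium dye for 2 h at 37 C; compounds pre-incubated 5 min at room temperature before TRH challenge at 1 nM final. Intracellular calcium fluorescence read kinetically for 3 min; 15 concentrations in triplicate.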

[10] = target: Thyrotropin-releasing hormone receptor (Homo sapiens) (UniProt P34981); test: qHTS assay to identify small molecule agonists of the thyrotropin-releasing hormone receptor (TRHR) signaling pathway (AID 1346891; calls by dose curve; also: series mostly up to about 58 µM)
Method in brief: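 Kinetic fluorescence (3 min, 1 s intervals) reported intracellular calcium after compound transfer onto TRHR-Hek293 cells pre-loaded with dye for 2 h at 37 °C.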

[11] = Human pregnane X receptor (PXR) small molecule agonists, qHTS cell viability counter screen (AID 1346977); also: nearly all actives have a fitted effect of over 50% in size
Method in brief: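 HepG2 cells stably carrying the PXR-Luc reporter are cultured with 5% charcoal-stripped FBS and treated with compounds for 24hr. CellTiter-Fluor is added at 23hr and fluorescence is read after 1hr.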

[12] = Caspase-3/7 induction in HepG2 cells by small molecules, qHTS assay (AID 1346978); also: nearly all actives have a fitted effect of over 15% in size
Method in brief: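 Wild-type HepG2 cells, 2,000/well, settled 5 hr at 37 C and 5% CO2, then compound-treated for 17 hr; caspase-3/7 activity read by luminescent Caspase-Glo 3/7 after 30 min at room temperature.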

[13] = Caspase-3/7 induction in CHO-K1 cells by small molecules, qHTS cell viability counter screen (AID 1346979); also: nearly all actives have a fitted effect of over 35% in size
Method in brief: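 Seeding: 1,500 CHO-K1 cells/well. Rest: 5hr, 37C. Treatment: compounds in DMSO, 16hr. Read: CellTiter-Fluor, 1hr, fluorescence.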

[14] = Caspase-3/7 induction in CHO-K1 cells by small molecules, qHTS assay (AID 1346980); also: nearly all actives have a fitted effect of over 15% in size
Method in brief: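 Wild-type CHO-K1 cells exposed to compounds for 17hr at 37 C, 5% CO2. Caspase-3/7 activity then measured by Caspase-Glo 3/7 luminescence after 30min at room temperature.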

[15] = Caspase-3/7 induction in HepG2 cells by small molecules, qHTS cell viability counter screen (AID 1346981); also: series mostly up to about 92 µM; nearly all actives have a fitted effect of over 30% in size
Method in brief: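 Wild-type HepG2 cells, 2,000/well, settled 5 hr at 37 C, 5% CO2 before compound addition. Viability read by CellTiter-Fluor fluorescence, reagent added after 16 hr compound exposure, then 1 hr at 37C, in the same wells as the caspase read.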

[16] = target: Nuclear receptor subfamily 1 group I member 2 (Homo sapiens) (UniProt O75469); test: Human pregnane X receptor (PXR) small molecule agonists, qHTS assay (AID 1346982); also: nearly all actives have a fitted effect of over 35% in size
Chain of Nuclear receptor subfamily 1 group I member 2 (Homo sapiens) (O75469 whole entry, looked up): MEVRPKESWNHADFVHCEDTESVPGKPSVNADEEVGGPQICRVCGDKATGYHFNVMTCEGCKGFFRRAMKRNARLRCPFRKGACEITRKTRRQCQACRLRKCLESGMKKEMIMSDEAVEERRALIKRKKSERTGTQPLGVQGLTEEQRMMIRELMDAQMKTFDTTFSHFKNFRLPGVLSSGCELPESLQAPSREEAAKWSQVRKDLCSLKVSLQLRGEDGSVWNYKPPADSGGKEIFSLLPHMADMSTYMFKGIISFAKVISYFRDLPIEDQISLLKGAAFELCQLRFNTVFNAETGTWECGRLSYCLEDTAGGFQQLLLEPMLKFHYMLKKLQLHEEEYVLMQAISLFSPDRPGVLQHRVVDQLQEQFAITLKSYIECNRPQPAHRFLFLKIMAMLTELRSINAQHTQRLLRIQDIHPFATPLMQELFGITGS
Method in brief: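 PXR-Luc HepG2 reporter cells (CYP3A4-driven luciferase) in 5% charcoal-stripped FBS medium, plated 5 h before compound addition, then treated 24 h at 37C. Luciferase read by ONE-Glo luminescence after 30 min at room temperature.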

[17] = target: Acetylcholinesterase (Homo sapiens) (UniProt P22303); test: Acetylcholinesterase (AChE) small molecule antagonists: colormetric cell-based qHTS assay (AID 1347395; calls by dose curve; also: nearly all actives have a fitted effect of over 30% in size)
Chain of Acetylcholinesterase (Homo sapiens) (P22303 whole entry, looked up): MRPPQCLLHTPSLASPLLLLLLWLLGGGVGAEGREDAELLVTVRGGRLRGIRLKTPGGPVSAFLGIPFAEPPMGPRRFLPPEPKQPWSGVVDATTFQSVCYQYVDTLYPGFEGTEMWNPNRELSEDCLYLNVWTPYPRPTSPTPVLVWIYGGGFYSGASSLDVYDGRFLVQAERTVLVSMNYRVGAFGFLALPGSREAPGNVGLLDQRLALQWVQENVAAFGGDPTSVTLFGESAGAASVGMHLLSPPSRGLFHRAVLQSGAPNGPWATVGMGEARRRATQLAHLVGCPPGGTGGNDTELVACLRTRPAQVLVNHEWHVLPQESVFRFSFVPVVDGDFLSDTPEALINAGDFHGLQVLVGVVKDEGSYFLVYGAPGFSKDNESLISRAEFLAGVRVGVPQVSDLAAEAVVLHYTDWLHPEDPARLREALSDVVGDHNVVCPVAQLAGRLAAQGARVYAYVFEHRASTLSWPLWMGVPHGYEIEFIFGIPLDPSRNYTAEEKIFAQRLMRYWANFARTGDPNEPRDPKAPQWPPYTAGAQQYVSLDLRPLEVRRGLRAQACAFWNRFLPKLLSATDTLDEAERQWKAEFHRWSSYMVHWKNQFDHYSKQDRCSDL
Method in brief: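 Quantitative HTS in attached SH-SY5Y cells: 30 min compound exposure, then 90 min with acetylthiocholine and DTNB at 37 C; colour from thiocholine reports AChE activity.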

[18] = target: Nuclear receptor subfamily 1 group I member 2 (Rattus norvegicus) (UniProt Q9R1A7); test: Rat pregnane X receptor (rPXR) activation by small molecules, qHTS assay (AID 1346983); settings: rPXR luciferase reporter cells, One-Glo luminescence, 24 h; active compounds read high; also: nearly all actives have a fitted effect of over 20% in size
Chain of Nuclear receptor subfamily 1 group I member 2 (Rattus norvegicus) (Q9R1A7 whole entry, looked up): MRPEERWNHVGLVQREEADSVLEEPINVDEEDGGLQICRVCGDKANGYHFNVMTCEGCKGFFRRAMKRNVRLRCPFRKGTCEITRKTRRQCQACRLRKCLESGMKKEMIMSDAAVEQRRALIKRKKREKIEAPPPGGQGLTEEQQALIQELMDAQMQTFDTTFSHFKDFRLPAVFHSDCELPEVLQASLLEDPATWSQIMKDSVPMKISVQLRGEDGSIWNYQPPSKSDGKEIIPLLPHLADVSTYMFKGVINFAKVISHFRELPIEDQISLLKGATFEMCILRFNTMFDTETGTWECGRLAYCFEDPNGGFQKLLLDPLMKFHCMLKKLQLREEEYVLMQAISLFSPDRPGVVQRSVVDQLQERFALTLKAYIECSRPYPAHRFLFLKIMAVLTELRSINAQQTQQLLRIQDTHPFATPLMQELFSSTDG
Method in brief: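 Cell-based rPXR activation assay: rPXR cells, 2,000 per well, rested 5hr at 37 C, then exposed to compounds in DMSO for 24 hr at 37 C. Luciferase activity read by One-Glo luminescence after 30 min at room temperature.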

[19] = target: Nuclear receptor subfamily 1 group I member 2 (Homo sapiens) (UniProt O75469); test: CYP3A4 induction through human pregnane X receptor (PXR) by small molecules, qHTS assay (AID 1346984); also: nearly all actives have a fitted effect of over 40% in size
Method in brief: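 DPX-2 HepG2 cells carrying a PXR response element and CYP3A4-promoter luciferase construct, treated with compounds 24 hr at 37C. Then P450-Glo CYP3A4 Luciferin-IPA substrate (3uM final) for 3 hr at 37C, One-Glo added, luminescence read.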

[20] = target: Nuclear receptor subfamily 1 group I member 2 (Homo sapiens) (UniProt O75469); test: Human pregnane X receptor (PXR) activation by small molecules, qHTS assay (AID 1346985); also: nearly all actives have a fitted effect of over 40% in size
Method in brief: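 DPX-2 cells (HepG2 co-transfected with a PXR response element and a CYP3A4-promoter luciferase construct) were seeded at 2,000 per well, rested 5 hr at 37C, then exposed to DMSO-dissolved compounds for 24 hr. Activation was read as luciferase luminescence.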
% is scaled to controls: 0 for no effect and ±100 for the full control effect.

CN(C)C1CCCCC1
inactive: Potency [1] | Potency [2] | Potency [3] | Potency [4] | Potency [5] | outcome [6] | Potency [7] | outcome [8] | Potency [9] | outcome [10] | Potency [11] | outcome [12] | Potency [13] | outcome [14] | Potency [15] | Potency [16] | Potency [17]

CC(=O)CN(CC(C)=O)N=O
inactive: Potency [1] | Potency [2] | Potency [3] | Potency [4] | Potency [5] | outcome [6] | Potency [7] | outcome [8] | Potency [9] | outcome [10] | Potency [11] | outcome [12] | Potency [13] | outcome [14] | Potency [15] | Potency [16] | Potency [17]

COP(=O)(O)OC
inactive: Potency [1] | Potency [2] | Potency [3] | Potency [4] | Potency [5] | outcome [6] | Potency [7] | outcome [8] | Potency [9] | outcome [10] | Potency [11] | outcome [12] | Potency [13] | outcome [14] | Potency [15] | Potency [16] | Potency [17]

CCOC(=O)c1ncn2c1CN(C)C(=O)c1c(I)cccc1-2
inactive: Potency [1] | Potency [2] | Potency [3] | Potency [4] | Potency [5] | outcome [6] | Potency [7] | outcome [8] | Potency [9] | outcome [10] | Potency [11] | outcome [12] | Potency [13] | outcome [14] | Potency [15] | Potency [16] | Potency [17]

C[C@H](N)C(=O)c1ccccc1
inactive: Potency [1] | Potency [2] | Potency [3] | Potency [4] | Potency [5] | outcome [6] | Potency [7] | outcome [8] | Potency [9] | outcome [10] | Potency [11] | outcome [12] | Potency [13] | outcome [14] | Potency [15] | Potency [16] | Potency [17]

NCC1(CC(=O)O)CCCCC1
inactive: Potency [1] | Potency [2] | Potency [3] | Potency [4] | Potency [5] | outcome [6] | Potency [7] | outcome [8] | Potency [9] | outcome [10] | Potency [11] | outcome [12] | Potency [13] | outcome [14] | Potency [15] | Potency [16] | Potency [17]

CN(C)C(=O)Oc1cc(OC(=O)N(C)C)cc(C(O)CNC(C)(C)C)c1 (configuration not stated)
inactive: Potency [1] | Potency [2] | Potency [3] | Potency [4] | Potency [5] | outcome [6] | Potency [7] | outcome [8] | Potency [9] | outcome [10] | Potency [11] | outcome [12] | Potency [13] | outcome [14] | Potency [15] | Potency [16] | max activation [18] -1.43% | Potency [19] | Potency [20] | Potency [17]

CC(C)[N+](C)(CCC(C(N)=O)(c1ccccc1)c1ccccc1)C(C)C
inactive: Potency [1] | Potency [2] | Potency [3] | Potency [4] | Potency [5] | outcome [6] | Potency [7] | outcome [8] | Potency [9] | outcome [10] | Potency [11] | outcome [12] | Potency [13] | outcome [14] | Potency [15] | Potency [16] | max activation [18] 0.796% | Potency [19] | Potency [20] | Potency [17]

CCOC(=O)C(Cl)Cc1cc(-n2nc(C)n(C(F)F)c2=O)c(F)cc1Cl (configuration not stated)
inactive: Potency [1] | Potency [2] | Potency [3] | Potency [4] | Potency [5] | outcome [6] | Potency [7] | outcome [8] | Potency [9] | outcome [10] | Potency [11] | outcome [12] | Potency [13] | outcome [14] | Potency [15] | Potency [16]

Cc1ccc(Cl)c(O)c1
inactive: Potency [1] | Potency [2] | Potency [3] | Potency [4] | Potency [5] | outcome [6] | Potency [7] | outcome [8] | Potency [9] | outcome [10] | Potency [11] | outcome [12] | Potency [13] | outcome [14] | Potency [15] | Potency [16] | max activation [18] -0.916% | Potency [19] | Potency [20] | Potency [17]

C=C(C)[C@H]1CN[C@H](C(=O)O)[C@H]1CC(=O)O
inactive: Potency [1] | Potency [2] | Potency [3] | Potency [4] | Potency [5] | outcome [6] | Potency [7] | outcome [8] | Potency [9] | outcome [10] | Potency [11] | outcome [12] | Potency [13] | outcome [14] | Potency [15] | Potency [16] | max activation [18] -1.12% | Potency [19] | Potency [20]

C/C=C/CC#N
inactive: Potency [1] | Potency [2] | Potency [3] | Potency [4] | Potency [5] | outcome [6] | Potency [7] | outcome [8] | Potency [9] | outcome [10] | Potency [11] | outcome [12] | Potency [13] | outcome [14] | Potency [15] | Potency [17]

O=C(O)CBr
inactive: Potency [1] | Potency [2] | Potency [3] | Potency [4] | Potency [5] | outcome [6] | Potency [7] | outcome [8] | Potency [9] | outcome [10] | Potency [11] | outcome [12] | Potency [13] | outcome [14] | Potency [15] | Potency [16] | Potency [17]

O=C(Cl)c1ccccc1
inactive: Potency [1] | Potency [2] | Potency [3] | Potency [4] | Potency [5] | outcome [6] | Potency [7] | outcome [8] | Potency [9] | outcome [10] | Potency [11] | outcome [12] | Potency [13] | outcome [14] | Potency [15] | Potency [16] | Potency [17]

CCC(C(N)=O)N1CCCC1=O (configuration not stated)
inactive: Potency [1] | Potency [2] | Potency [3] | Potency [4] | Potency [5] | outcome [6] | Potency [7] | outcome [8] | Potency [9] | outcome [10] | Potency [11] | outcome [12] | Potency [13] | outcome [14] | Potency [15] | Potency [16] | max activation [18] 4.65% | Potency [19] | Potency [20] | Potency [17]
